Consider 70 compounds from PubChem BioAssay AID1240 (Sanford-Burnham Center for Chemical Genomics, 2008).

Out of some 50,000 compounds screened, about 800 (1.6%) showed an effect of 50% or more. Many of the other results were omitted from the sample, so strong results are more common in it than they were.

Bcl-2-like protein 10 (Homo sapiens), sequence (Q9HD36 whole entry, looked up): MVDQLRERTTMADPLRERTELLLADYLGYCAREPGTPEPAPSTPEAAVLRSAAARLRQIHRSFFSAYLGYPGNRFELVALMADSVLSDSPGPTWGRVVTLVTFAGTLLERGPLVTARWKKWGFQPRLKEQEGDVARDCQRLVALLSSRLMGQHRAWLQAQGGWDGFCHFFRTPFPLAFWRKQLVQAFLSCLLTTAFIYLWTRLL

This experiment addresses Bcl-2-like protein 10 (Homo sapiens) (UniProt Q9HD36). Description: Phenotype converters, Bcl-B/TR3 peptide binding displacement, primary biochemical FP (AID 1240).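 Also: 0% = Bcl-B with tracer peptide and DMSO and 100% = tracer peptide lacking Bcl-B.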 The note with it: GST-Bcl-B / FITC-TR3 peptide fluorescence polarization; stronger effect = higher value; compound at 3.75 mg/L. A general note: Fluorescence polarisation rises when a labelled molecule tumbles more slowly, as on binding a larger partner.
`COc1ccc(/C=C2\C=C(c3ccc(Cl)cc3)OC2=O)cc1C`: the displacement was 0.9%.
For the compound `CN1C(=O)NC(=O)/C(=C/c2cccn2-c2cccc([N+](=O)[O-])c2)C1=O`, the displacement came out at 115%.
On to `COc1ccc(-c2nnc(SCC(=O)Nc3ccc(C)cc3Br)o2)cc1`, for which the displacement came out at 14.5%.
In the case of `COc1ccc(CCN2C(=O)C3C4c5ccccc5C(C)(c5ccccc54)C3C2=O)cc1OC` (stereo not given) it was -1.3%; in that of `O=C(/C=C/c1ccccc1)Nc1nnc(-c2ccncc2)s1`, -6%; in that of `Cc1ccsc1/C=C(\C#N)c1nc(-c2cccc(Br)c2)cs1`, 95.2%.
As for `Cc1ccc(-c2nc3cc(Cl)cc(Cl)c3o2)cc1NC(=O)c1ccc2c(c1)OCCO2`, the figure is 6.6%; as for `O=C(Nc1ccccc1Br)C1CC(=O)N(c2ccccc2)C1` (stereo not given), 77.5%; as for `COc1cc(/C=C2\C(=O)NN(c3ccccc3)C2=O)ccc1OCc1ccccc1F`, 8.9%.
Take `COc1ccc(NC(=O)c2cc(-c3ccc(OC)cc3OC)nc3ccccc23)c(OC)c1`: the displacement worked out at -0.8%.
In the case of `Cc1nc2cc(-c3ccco3)[nH]n2c(=O)c1C` it was 17%; in that of `O=C(c1ccc(-c2ccccc2)cc1)N1CCN(Cc2ccc3c(c2)OCO3)CC1`, -1.6%; in that of `COC(=O)c1ccccc1NC(=O)c1cnn2c(C(F)(F)F)cc(-c3ccccc3)nc12`, 11.9%.
Take `COc1cccc(C2C(C(=O)Nc3ccccc3)=C(C)N=c3s/c(=C\c4cccs4)c(=O)n32)c1` (stereo not given): the displacement was 79.1%.
With `Cn1c2ccccc2c2cc(C3Nc4ccccc4C(=O)N3Cc3ccco3)ccc21` (stereo not given), the displacement is 10.3%.
As for `COc1sc(SC)cc1/C=N/NC(=O)C(NC(=O)c1ccccc1)c1n[nH]c(=O)c2ccccc12` (stereo not given), the figure is -7.7%; as for `COC(=O)c1ccc(-n2c(C)cc(C=C3C(=O)NC(=S)NC3=O)c2C)cc1`, 24.8%; as for `CCOC(=O)CONC(=NCc1ccccc1)c1nonc1N`, 3.6%.
With `COc1ccc(/C=C2\SC(N3CCCC3)=NC2=O)c(OC)c1`, the displacement is -18.5%.
In the case of `Cc1c(OCc2ccc(C(=O)O)cc2)ccc2c3c(c(=O)oc12)CCC3` it was 8.3%.
As for `C=CCN1C(=O)/C(=C\c2ccc(OCc3cccc4ccccc34)cc2)SC1=S`, the figure is 87.1%.
In the case of `Cc1ccc(C(=O)COc2cc(OCC(=O)c3ccc(C)cc3)c3c(C)cc(=O)oc3c2)cc1` it was 10%.
`COc1ccccc1N1C(=O)/C(=C/c2ccc(N(C)C)cc2)SC1=S`: the displacement is -8.2%.
Take `Cc1nc2cc(N=Cc3ccccc3O)ccc2n1C`: the displacement is 12.7%.
For `CC(=O)CCc1oc2ccc(Br)cc2c1-c1ccc(C)o1`, the displacement came to -10.4%.
In the case of `O=c1oc2ccccc2nc1/C=C(\O)c1cccs1` it was 61.3%.
`O=C1NN(c2ccccc2)C(=O)/C1=C\C=C\c1ccccc1`: the displacement is 30.9%.
As for `CCOC(=O)c1c(-c2ccc(C)cc2)csc1NC(=O)C(C)(C)C`, the figure is 7.5%; as for `CCOC(=O)C1C(=O)NCC2CCCC21` (stereo not given), 4.6%; as for `Cc1cc(C=C2C(=O)NC(=O)NC2=O)c(C)n1-c1ccc(Cl)cc1`, 106%.
As for `Cc1ccc2c(c1)NC(c1ccccc1)C1=C(CC(C)(C)CC1=O)N2` (stereo not given), the figure is -3.1%.
Turning to `COc1ccccc1NS(=O)(=O)c1cccc2c1C(=O)c1ccccc1C2=O`, the displacement turned out to be 3%.
In the case of `CC(=O)NC1=NC(=O)/C(=C\c2ccc(I)o2)S1` it was 20.2%.
In the case of `COc1ccc(N2C(=O)NC(=O)/C(=C/c3ccc(OCc4ccccc4F)cc3)C2=O)cc1` it was 63.1%.
On to `O=C(NCCCNC(=O)c1cccc(F)c1)c1cccc(F)c1`, for which the displacement was 3.2%.
In the case of `CC1CCc2c(nc3ccccc3c2C(=O)O)C1` (stereo not given) it was -14.7%; in that of `CCC(=O)Nc1ccc2oc(-c3ccccc3Br)nc2c1`, 8.7%; in that of `CCN1C(=O)/C(=C\c2ccccc2)C(C(=O)OC)=C1C`, -23.3%.
In the case of `Cc1ccc(OCCOc2ccccc2/C=C2/SC(=S)N(C)C2=O)cc1` it was 3.3%.
As for `O=C(NCc1ccc2c(c1)OCO2)c1ccc(F)cc1`, the figure is 11.2%.
Regarding `CCOC(=O)COc1cc(Br)c(/C=c2\sc3nc4ccccc4n3c2=O)cc1OC`, the displacement was 11.1%.
In the case of `CN1C(=O)C(=Cc2ccc(-c3ccc(Cl)c(Cl)c3)o2)C(=O)N(C)C1=O` it was -3.8%.
As for `Cc1nn(-c2ccccc2)c(C)c1/C=N/O`, the figure is 3.2%.
Turning to `O=c1oc(/C=C\c2ccccc2)nc2ccc(Br)cc12`, the displacement was 10.7%.
In the case of `N#C/C(=C/c1ccc(Cl)cc1)C(=O)Nc1ccc(O)cc1` it was 7.1%; in that of `C=CCOc1ccc(Cl)cc1/C=C1/C(=N)N2N=C(CCC)SC2=NC1=O`, -25.3%.
As for `CCOc1cc(C2/C(=C(\O)c3ccc(C)cc3)C(=O)C(=O)N2c2nncs2)ccc1O` (stereo not given), the figure is 8.3%; as for `O=[N+]([O-])c1ccc(-n2ncnc2-c2ccc(F)cc2)cc1`, 10.5%; as for `COc1ccc([N+](=O)[O-])cc1-c1ccc(/C=C2\C(=O)NC(=O)N(c3cc(C)cc(C)c3)C2=O)o1`, 92.6%.
Consider `Clc1ccc2nc(N/N=C/c3ccc4c(c3)OCO4)nc(-c3ccccc3)c2c1`, for which the displacement was 83.7%.
In the case of `Cc1cccn2c(=O)c(/C=N/NC(=O)c3ccccc3O)c(N3CCCCC3)nc12` it was 130%; in that of `CC1=C(C(=O)OC2CCCC2)C(c2ccc(Cl)cc2)NC(=O)N1` (stereo not given), 7.3%.
In the case of `O=c1[nH]c(=O)n(Cc2ccc(F)cc2)c(O)c1/C=C1\C=Nc2ccccc21` it was 51.3%; in that of `COC(=O)c1ccc(N2C(=O)c3cccc([N+](=O)[O-])c3C2=O)cc1`, -0.7%.
In the case of `CN1C(=O)/C(=C/c2ccc(O)c(O)c2)SC1=S` it was 14%; in that of `O=C1NC(=S)N/C1=C\c1ccc(Oc2ccc([N+](=O)[O-])cn2)cc1`, 101%.
For the compound `CN1CCN(c2c([N+](=O)[O-])c(=O)n(C)c3ccccc23)CC1`, the displacement came to -4.8%.
As for `c1ccc(C2=Nc3ccccc3NC(c3ccccc3)C2)cc1` (stereo not given), the figure is -26.7%; as for `O=C(c1ccc([N+](=O)[O-])cc1)N1CCN(CC2CC3C=CC2C3)CC1` (stereo not given), -6.8%; as for `CCOC(=O)C1=C(C)N=c2s/c(=C/c3ccc(I)o3)c(=O)n2C1c1ccccc1OC` (stereo not given), 14.5%.
In the case of `COC(=O)c1c(NC(=O)c2ccco2)sc2c1CCC(C)C2` (stereo not given), the displacement is 0.1%.
`CCN(CC)c1ccc(/C=C2\C(=O)NC(=O)N(c3ccc(Br)c(C)c3)C2=O)o1`: the displacement came to 42.6%.
As for `O=C(/C=C/c1ccccc1)Nc1ccc(O)c(-c2nc3ccccc3o2)c1`, the figure is -3.2%; as for `Cc1ccc(OCCOc2ccc(Br)cc2C=C2C(=O)NC(=S)NC2=O)cc1`, -23.5%; as for `O=c1oc2ccccc2cc1-c1nn(-c2ccccc2)cc1/C=N/O`, 53%.
In the case of `O=C(N/N=C/c1cccnc1)c1cc(-c2ccc3ccccc3c2)n[nH]1` it was -3.8%; in that of `CSc1ccc(/C=N/S(=O)(=O)CCc2ccccc2)cc1`, -7.7%; in that of `COC(=O)C1=C(C)N(c2ccc(C)c(C)c2)/C(=C/c2ccc(OC)cc2)C1=O`, 14.1%.
As for `COc1ccc(-c2csc(-c3cc4cc(Cl)cc(Cl)c4oc3=O)n2)cc1`, the figure is 75%.
Consider `CC(C)OP(=O)(OC(C)C)C(Nc1ccc(Br)cc1)c1ccc(O)cc1` (stereo not given), for which the displacement is -13.8%.
